From PubChem BioAssay
HIF act = HIF pathway transcriptional activation; U2OS HRE-luciferase reporter, luminescence; normalized: DMSO 0%, desferrioxamine 100%; activation, % at 7.5 µM (by protocol); 300,000 compounds, 0.32% hits;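 active means mean activation of at least 10% of the iron chelator positive control signal, with at least half of replicates also reaching 10%; inconclusive means mean and replicate majority disagree about reaching 10%; inactive means mean and most replicates under 10%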
ALR inh = human ALR oxidase inhibition via reduced H2O2; P55789; purified ALR, DTT oxidation, H2O2 HRP-luminol luminescence; inhibition, % (no concentration beside the values); 290,000 compounds, 3.8% hits; AID 485317;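 active means mean replicate inhibition above about 79%, with every replicate also reaching it, limit read from the data; inconclusive means only one of the two criteria met; inactive means mean below limit and not every replicate reaching it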
Target sequence (P55789 whole entry, looked up): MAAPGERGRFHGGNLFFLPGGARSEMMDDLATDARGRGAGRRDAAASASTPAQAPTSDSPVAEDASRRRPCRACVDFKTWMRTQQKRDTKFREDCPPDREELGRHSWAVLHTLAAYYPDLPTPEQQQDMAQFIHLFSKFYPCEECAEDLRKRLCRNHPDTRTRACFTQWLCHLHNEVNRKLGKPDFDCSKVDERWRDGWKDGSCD
PfM18AAP inh = PfM18AAP enzyme inhibition. recombinant PfM18AAP, H-Glu-NHMec fluorogenic cleavage. 290,000 compounds, 1.2% hits. inhibition, % at 7.35 µM. AID 1822;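 active means inhibition above the campaign mean inhibition over all tested compounds plus 3 SD, cut at about 28% in these data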;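 further: 0% = plate median of test compound wells and 100% = 2 mM ZnCl2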
Mot1-301 SUMO = SUMOylation pathway inhibition by Mot1-301 growth rescue; S. cerevisiae Mot1-301 growth rescue, ATP luminescence, 38.5C; percent above DMSO median, 100 means doubled; growth rescue, % at 18.8 µM; 320,000 compounds, 1% hits; AID 2716;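 active means every valid replicate shows activation above 250% relative to neutral control wells; inactive means the rest, any valid replicate at or below 250%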;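 further: OY570 slx delta 5 strain wells were the positive control but not used for scaling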
The depositor's hits bear a star. Hits are enriched below; roughly 5.3% of the tested compounds scored in any of these assays.

What do the screens show for `CCOC(=O)c1sc(N)c(C#N)c1CSc1nnc(C2CCCCC2)n1N`?
HIF act: 0.8; PfM18AAP inh: 10.6; Mot1-301 SUMO: -11.5

How did CCN1CCN(C(=S)c2ccc(OCC(=O)Nc3ccc(OC)cc3)cc2)CC1 do in these assays?
HIF act: -0.2; ALR inh: -5.6; PfM18AAP inh: 3.2; Mot1-301 SUMO: 5.1

Results for O=C(CCCn1c(=S)[nH]c2ccc(Br)cc2c1=O)N1CCN(c2ccccn2)CC1 ?
HIF act: -0.1; ALR inh: 92.2*; PfM18AAP inh: 2.2; Mot1-301 SUMO: -5.3

What do the screens show for `Cc1ccc(NC(=O)CS(=O)CC(=O)Nc2ccccc2-c2ccc(C)o2)cc1` (configuration not stated)?
HIF act: 0.3; ALR inh: 99.1*; PfM18AAP inh: 3.8; Mot1-301 SUMO: -9.7

How did O=C(CSc1nnc(CNC(=O)c2c(F)cccc2F)o1)Nc1ccc2c(c1)OCO2 do in these assays?
HIF act: -0.2; ALR inh: 98.4*; PfM18AAP inh: 7.3; Mot1-301 SUMO: -5.2

Results for O=C(CSC1=NCCS1)Nc1ccc2ccccc2c1 ?
HIF act: 0.6; ALR inh: 98.5*; PfM18AAP inh: 1.3; Mot1-301 SUMO: 111.0

How did O=C(c1cccs1)N1CCN(c2ccc(Cl)cc2)CC1 do in these assays?
HIF act: 0.7; ALR inh: 96.4*; PfM18AAP inh: -3.5; Mot1-301 SUMO: -1.4

What do the screens show for `NC(=O)CSc1oc(-c2ccco2)nc1S(=O)(=O)c1ccccc1`?
HIF act: -0.4; ALR inh: -6.0; PfM18AAP inh: -0.3; Mot1-301 SUMO: 12.0

What do the screens show for `Cc1noc(C)c1NC(=O)Nc1ccc2c(c1)C(=O)N([C@H](C)CO)C[C@H](C)[C@@H](CN(C)C(=O)Nc1c(C)noc1C)O2`?
ALR inh: -5.6; Mot1-301 SUMO: -1.1

How did CCOCCCNC(=O)c1ccc(N2CC3CC(C2)c2cccc(=O)n2C3)c(NC(=O)Nc2cccc(OC)c2)c1 (configuration not stated) do in these assays?
HIF act: 0.6; PfM18AAP inh: 0.4; Mot1-301 SUMO: 227.5

How did CN(C)CCCNC(=S)Nc1ccc(Oc2ccccc2)cc1 do in these assays?
HIF act: -0.3; ALR inh: 92.9*; PfM18AAP inh: -4.6; Mot1-301 SUMO: -10.7

Results for CCOC(=O)Nc1cccc(C(=O)O)c1 ?
HIF act: 0.2; ALR inh: -10.3; PfM18AAP inh: -11.6; Mot1-301 SUMO: 106.6

Results for CCOc1ccc(S(=O)(=O)NCCCl)cc1 ?
HIF act: -0.5; ALR inh: 39.7; PfM18AAP inh: -12.1

Results for CCCCC(=O)NC(c1ccccc1)c1ccc2cccnc2c1O (configuration not stated) ?
HIF act: 48.0*; ALR inh: -2.2; PfM18AAP inh: -7.0; Mot1-301 SUMO: -2.2

What do the screens show for `Cc1ccc2c(CC(=O)NCC(=O)Nc3c(C)cccc3C)coc2c1`?
HIF act: 0.5; ALR inh: 9.0; Mot1-301 SUMO: 13.1

Results for O=c1c2cc(Br)ccc2[nH]c(=S)n1Cc1ccccn1 ?
HIF act: 0.4; ALR inh: 93.0*; PfM18AAP inh: -8.7; Mot1-301 SUMO: 5.1

What do the screens show for `O=C1OC(c2ccccc2)=N/C1=C\N1CCCCC1`?
HIF act: 2.7; PfM18AAP inh: 15.1; Mot1-301 SUMO: -3.8

How did Cc1ccc(O)c(CNc2cnc3ccccc3c2)c1 do in these assays?
HIF act: 1.7; ALR inh: 97.7*; PfM18AAP inh: 3.9; Mot1-301 SUMO: 2.0

What do the screens show for `CCOC(=O)C1=C(C)N(CCCC(=O)O)C(=O)NC1c1cccc(OC)c1` (configuration not stated)?
HIF act: -0.1; ALR inh: -0.2; Mot1-301 SUMO: -15.3

Results for Nc1ccc(NC(=O)Nc2ccc(N)cc2)cc1 ?
HIF act: -0.1; ALR inh: 99.2*; PfM18AAP inh: -1.1; Mot1-301 SUMO: -8.6

Results for CCCc1cc(=O)[nH]c(SCC(=O)Nc2sc3c(c2C#N)CCC(C)C3)n1 (configuration not stated) ?
HIF act: 5.0; ALR inh: 89.3*; PfM18AAP inh: 8.0; Mot1-301 SUMO: -7.7

How did O=C1C2CCCCN2C(=O)N1CCCN1CCN(c2ccc(F)cc2)CC1 (configuration not stated) do in these assays?
HIF act: 0.2; ALR inh: 70.0; PfM18AAP inh: -6.5; Mot1-301 SUMO: -14.8

Results for O=C(NC(=S)N1CCN(c2ccc(F)cc2)CC1)C12CC3CC(CC(C3)C1)C2 ?
HIF act: -0.2; ALR inh: -2.4; PfM18AAP inh: 0.4; Mot1-301 SUMO: 2.4

How did CN(C)/C=C1\SC(=S)N(N2C(=O)C3C4C=CC(C4)C3C2=O)C1=O (configuration not stated) do in these assays?
HIF act: 4.0; ALR inh: 0.1; PfM18AAP inh: -15.2; Mot1-301 SUMO: 3.8

What do the screens show for `COc1cc(/C=N/NC(=O)c2ccncc2)ccc1OC(C)=O`?
HIF act: 0.4; ALR inh: 26.8; PfM18AAP inh: 13.9; Mot1-301 SUMO: -14.9

How did Cc1cc(/C=C2\SC(=O)N(C)C2=O)c(C)n1-c1ccc(S(N)(=O)=O)cc1 do in these assays?
HIF act: 2.1; ALR inh: 1.8; PfM18AAP inh: 5.7; Mot1-301 SUMO: -0.9

What do the screens show for `COc1cccc(N2CCN(S(=O)(=O)c3ccc4c(c3)NC(=O)C(C)C(=O)N4)CC2)c1` (configuration not stated)?
HIF act: -0.4; ALR inh: 12.4; PfM18AAP inh: 4.0; Mot1-301 SUMO: -6.9

Results for Cc1cc(N2CCOCC2)nc2ccc(NC(=S)NCc3ccc4c(c3)OCO4)cc12 ?
HIF act: 0.3; ALR inh: 98.8*; PfM18AAP inh: -3.7; Mot1-301 SUMO: -22.9

What do the screens show for `O=C(O)c1ccc(Nc2ccc([N+](=O)[O-])c3nonc23)cc1`?
HIF act: -21.1; ALR inh: 4.1; PfM18AAP inh: 13.3; Mot1-301 SUMO: 73.2

Results for Oc1ccc(C2=NN(c3ccccc3)C(c3ccc(F)cc3)C2)cc1 (configuration not stated) ?
HIF act: 0.3; ALR inh: 96.8*; PfM18AAP inh: 17.7; Mot1-301 SUMO: -31.0

What do the screens show for `Cc1ccc(SCc2noc(C(=O)NC(C)C)c2C(=O)O)cc1C`?
HIF act: 0.7; ALR inh: 95.7*; PfM18AAP inh: 0.1; Mot1-301 SUMO: 16.6

What do the screens show for `COc1ccc(-c2nc(NC3=NCCCCC3)sc2C)cc1`?
HIF act: -0.2; ALR inh: 98.5*; PfM18AAP inh: 0.8; Mot1-301 SUMO: -14.4

What do the screens show for `COc1ccc(C=Nc2ccc3[nH]ncc3c2)c(O)c1`?
HIF act: 0.6; ALR inh: 90.0*; PfM18AAP inh: 0.1; Mot1-301 SUMO: 51.1

What do the screens show for `CN(CC(=O)Nc1ccccc1Cl)C(=O)c1cc(-c2cccs2)nn1-c1ccccc1`?
HIF act: -0.3; ALR inh: 4.2; Mot1-301 SUMO: -4.3

How did Cc1ccc2nc(NCCO)nc(-c3ccccc3)c2c1 do in these assays?
HIF act: -0.3; ALR inh: 98.1*; PfM18AAP inh: -3.6; Mot1-301 SUMO: -19.4

How did COc1cc(C(=O)N/N=C(\C)Cn2nc([N+](=O)[O-])cc2C)ccc1O do in these assays?
HIF act: -0.5; ALR inh: 83.0*; PfM18AAP inh: -1.7; Mot1-301 SUMO: -7.1

How did Cc1ccccc1NC(=S)NC1(C)CCS(=O)(=O)C1 (configuration not stated) do in these assays?
HIF act: 0.1; ALR inh: -3.0; PfM18AAP inh: 4.3; Mot1-301 SUMO: 5.8
